# Measurements as given in PubChem BioAssay AID602393 (Broad Institute, 2012).
# Among all 350,000 compounds or so, about 7,000 (2%) were called active. The full list was thinned out, with actives kept by preference. Unmarked numbers belong to inactive results. No stated cut-off is given here; in the data, active means activation above about 40%; inconclusive means no clear call, values can overlap the other calls; inactive means below that.
# Assay: raisers of Bmi1 knock-in reporter signal – mouse ES cells, Bmi1 luciferase knock-in, single point, esBAF inhibitor project, primary screen (AID 602393);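 further: 0% = median of the plate's neutral control wells and 100% = double that signal; a rise in the Bmi1 reporter signal indicates esBAF inhibition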
# Conditions: 24 h, at 12.5 µM, hits give high values, 100% = twice the neutral-well signal
row,SMILES,reporter increase
1,CC(=O)Nc1ccc2c(c1)C(=O)N(C)[C@@H]1CC[C@H](CC(=O)NCc3ccccc3)O[C@H]1CO2,-6.55%
2,Cc1cc(NC(=O)COn2nnc3ccccc32)no1,-6.87%
3,Cc1ccc(OCC(=O)NCCCNC(=O)c2cccnc2)cc1C,-1.38%
4,CCCC#Cc1ccc([C@H]2[C@@H](CO)N3CCCCN(S(=O)(=O)Cc4ccccc4)C[C@H]23)cc1,-7.51%
5,Cc1ccc(SCC(=O)c2cc(C)c(OC(=S)N(C)C)c(C)c2)cc1,45.8% (active)
6,C[C@H](NC(=O)C[C@@H]1C=C[C@H](NC(=O)CN2CCOCC2)[C@H](CO)O1)c1ccccc1,-6.32%
7,CCC(CC)c1nnc(NC(=O)C2=COCCO2)s1,53.6% (active)
8,Cn1cnc(S(=O)(=O)N2C[C@H](O)COC[C@@H]3O[C@H](CC(=O)NC4Cc5ccccc5C4)CC[C@H]32)c1,1.23%
9,COCC(=O)N1C[C@H](C)[C@@H](OC)CN(C)C(=O)c2cc(NC(=O)c3ccc(OC)cc3)ccc2OC[C@H]1C,-1.57%
10,CCc1nc(N2CCN(C(C)=O)CC2)c2c3c(sc2n1)CCCC3,-4.58%
11,CCCNC(=O)Nc1ccc2c(c1)C(=O)N(C)C[C@@H](OC)[C@H](C)CN(C(=O)C1CCCCC1)[C@H](C)CO2,5.09%
12,CN(C)C(=O)CCc1ccc2c3c([nH]c2c1)[C@]1(CCc2ccccc2)[C@@H](C(=O)N2CCCCC2)C[C@H](CC(=O)NCCC2=CCCCC2)C(=O)N1CC3,67.9% (active)
13,O=C(OCc1ccc(-c2ccccc2)cc1)c1cccc(O)c1,56.3% (active)
14,Cc1noc(C)c1S(=O)(=O)Nc1ccc2c(c1)C(=O)N([C@H](C)CO)C[C@H](C)[C@H](CN(C)S(=O)(=O)c1cn(C)cn1)OCCCC[C@@H](C)O2,-2.07%
15,CN(C(=O)CSc1nnnn1-c1ccccc1)C1CCCCC1,22.5%
16,CO[C@@H]1CN(C)C(=O)c2cc(NC(=O)C3CCOCC3)ccc2OC[C@H](C)N(C)C[C@H]1C,-1.27%
17,O=C(O)C[C@H]1C[C@@H]2c3cc(NC(=O)Nc4ccc(C(F)(F)F)cc4)ccc3O[C@@H]2[C@@H](CO)O1,2.29%
18,CCn1nc(C)c(/C=N/NC(=O)Cc2ccc(Cl)cc2)c1C,64.3% (active)
19,CC(C)(C)n1nc2c(c1NC(=O)c1cc3ccccc3o1)CSC2,-2.69%
20,COc1ccc(CNC(=O)C[C@H]2CC[C@H](NC(=O)Nc3ccc4c(c3)OCO4)[C@H](CO)O2)cc1,-2.93%
21,CCn1nccc1C(=O)Nc1ccc(S(=O)(=O)NC23CC4CC(CC(C4)C2)C3)cc1,14.5%
22,COCC(=O)Nc1ccc2c(c1)C(=O)N(C)C[C@@H](OC)[C@H](C)CN(C(=O)c1ccccn1)[C@@H](C)CO2,4.23%
23,CCOC(=O)c1c(-c2ccc(-c3ccccc3)cc2)csc1NC(=O)CCC(=O)O,-6.99%
24,C[C@H](CO)N1C[C@H](C)[C@H](CN(C)S(=O)(=O)c2cn(C)cn2)Oc2c(NC(=O)C3CCOCC3)cccc2C1=O,-1.13%
25,C/C(CC1CC(C)(C)OC1=O)=N/Nc1nc(-c2ccccc2)cs1 (stereo not given),46.1% (active)
26,O=C(c1ccco1)N1CCN(C(=O)c2cc(-c3ccccc3F)no2)CC1,66.3% (active)
27,C[C@@H]1CN([C@H](C)CO)C(=O)c2cc(-c3ccc(F)cc3)cnc2O[C@@H]1CN(C)C(=O)C1CCC1,-5.57%

row,SMILES,reporter increase
1,Fc1ccccc1COc1ccccc1CNCc1ccncc1,2.36%
2,COc1cccc(C2CC(c3ccccc3)=NN2S(=O)(=O)c2ccccc2)c1OC (stereo not given),-2.12%
3,Cc1ccc(C)c(OCc2cc(C(=O)N3CCN(c4cnccn4)CC3)no2)c1,3.21%
4,O=C(C[C@H]1C=C[C@@H](NC(=O)c2cnccn2)[C@H](CO)O1)NCc1ccccc1F,-1.5%
5,Cn1c(SCC(=O)N2CCCC2)nnc1-c1ccc2c(c1)OCO2,1.7%
6,O=C(NCc1cn2ccsc2n1)Nc1cccc(Cl)c1,28.5%
7,CCC(=O)N1[C@@H]2c3ccc(-c4ccc(F)cc4)c(=O)n3C[C@H]1[C@H](CO)[C@H]2C(=O)N(C)C,-3.81%
8,Cn1c(SCC(=O)Nc2nccs2)nnc1-c1cccnc1,-5.27%
9,O=C(CCCOc1ccccc1)NNC(=O)c1ccc(Cl)cc1,-5.87%
10,Cc1noc(C)c1S(=O)(=O)Nc1ccc2c(c1)CC(=O)N([C@@H](C)CO)C[C@@H](C)[C@H](CN(C)S(=O)(=O)c1cccs1)O2,-4.75%
11,C[C@H](NC(=O)C[C@H]1C=C[C@H](NS(=O)(=O)c2cccc(F)c2)[C@@H](CO)O1)c1ccccc1,-4.57%
12,CCOc1ccc2cc(C#N)c(SCC(=O)OC)nc2c1,66.4% (active)
13,CCOc1ccc(-n2c(SCC(=O)OC)nc3sc4c(c3c2=O)CCN(C)C4)cc1,4.82%
14,Cc1ccc(OC(=O)c2c(C)nn(-c3ccccc3)c2C)cc1,65% (active)
15,CCOc1ccc(NC(=O)C/C(C)=N/NC(=O)Cc2cccs2)cc1,-1.12%
16,O=C(CSc1nc2ccccc2c(=O)n1-c1ccc(F)cc1)NC1CC1,-5.85%
17,C[C@@H]1CN([C@@H](C)CO)C(=O)Cc2cc(NS(=O)(=O)c3ccc(F)cc3)ccc2O[C@@H]1CN(C)S(=O)(=O)c1cccs1,4.77%
18,O=C(CN1C(=O)COc2ccc(Cl)cc21)Nc1ccc(N2CCOCC2)cc1,-1.03%
19,CC(=O)c1cnc(SCC(=O)O)nc1C,-5.69%
20,C[C@H]1CN([C@@H](C)CO)C(=O)c2cc(Br)cnc2O[C@H]1CN(C)Cc1cccc(F)c1,-3.97%
21,CCCCC(=O)Nc1cc(C)c2c(=O)oc3ccccc3c2n1,-4.09%
22,CO[C@@H]1CN(C)C(=O)c2cc(NC(=O)C3CC3)ccc2OC[C@H](C)N(Cc2ccc(F)cc2)C[C@@H]1C,-2.84%
23,O=C(COc1cccnc1[N+](=O)[O-])Nc1ccc(Cl)cc1F,43.4% (active)
24,CO[C@@H]1CN(C)C(=O)c2cc(NC(=O)Nc3ccc4c(c3)OCO4)ccc2OC[C@@H](C)NC[C@@H]1C,73.2% (active)
25,CCn1c(SCC(=O)N(C)C2CCS(=O)(=O)C2)nnc1-c1cccs1 (stereo not given),-1.83%
26,O=C(c1ccncc1)N1C[C@H]2[C@@H](c3ccccc31)[C@H](CO)N2Cc1ccc(F)cc1,-3.53%
27,COc1ccc(C(=O)Nc2nncs2)c(OC)c1,72.1% (active)

row,SMILES,reporter increase
1,Cc1cccc(S(=O)(=O)N2CC[C@@H]3[C@H]2c2cc(C#Cc4ccc(F)cc4)ccc2N[C@@H]3CO)c1,1.22%
2,Cc1ccc2nc(Nc3ccccc3)cc(C)c2c1,48.3% (active)
3,CCNC(=O)[C@@H]1[C@@H](CO)[C@@H]2Cn3c(ccc(-c4ccncc4)c3=O)[C@@H]2N1Cc1cc(F)ccc1F,-2.84%
4,COc1ccccc1CNC(=O)C[C@@H]1CC[C@H]2[C@@H](COc3ccc(NS(=O)(=O)c4ccc(C)cc4)cc3C(=O)N2C)O1,1.61%
5,COc1cccc(C(=O)OCC(=O)c2[nH]c(C)c(C(C)=O)c2C)c1,8.69%
6,Cc1cc(OCc2cc(C(=O)NCc3cc(C(C)C)no3)no2)cc(C)c1Cl,81.9% (active)
7,COc1ccc(-n2nc(C(=O)NCC(=O)N3CCN(c4ccccc4OC)CC3)c3ccccc3c2=O)c(OC)c1,30.3%
8,C[C@@H]1CCCCO[C@@H](CN(C)C(=O)c2ccccc2)[C@@H](C)CN([C@@H](C)CO)C(=O)c2cc(NS(=O)(=O)c3ccccc3)ccc2O1,12.6%
9,COc1ccc(OC)c(NC(=O)Cc2cccs2)c1,0.423%
10,O=C(NCCNc1ccc([N+](=O)[O-])cc1Cl)c1ccccc1F,7.96%
11,Cc1cccc(S(=O)(=O)N2C[C@@H]3[C@H](c4ccccc42)[C@H](CO)N3CC2CCOCC2)c1,3.89%
12,CCOc1ccc(Nc2oc(Cc3ccccc3)nc2C#N)cc1,52% (active)
13,O=C(NCC[C@H]1CC[C@H](NS(=O)(=O)c2ccccc2)[C@H](CO)O1)c1cc(Cl)cc(Cl)c1,1.99%
14,CO[C@H]1CC[C@@H]2CCOc3c(C#N)cccc3C(=O)N(C)C[C@H](C)C(=O)N(C)C[C@H]1O2,4.38%
15,O=C(/C=C/c1ccco1)NC(=S)Nc1ccccc1Br,12.7%
16,O=C(Nc1ccccc1)N1CCN(C2c3ccccc3-c3ccccc32)CC1,4.83%
17,Fc1cccc(Cc2c(-c3cccc(Cl)c3)nc3ccc(Br)cn23)c1,57.3% (active)
18,O=C1C(=O)N(c2ccccc2)C(c2ccccc2)C1c1ccccc1 (stereo not given),-0.185%
19,CC1CCCN(CC(=O)Nc2cc(Cl)ccc2Oc2ccccc2)C1 (stereo not given),0.159%
20,CO[C@H]1CN(C)C(=O)c2cc(NC(=O)NC(C)C)ccc2OC[C@H](C)N(C(=O)CN(C)C)C[C@H]1C,-0.455%
21,C[C@@H](NC(=O)C[C@H]1C[C@H]2c3cc(NC(=O)Nc4ccccc4F)ccc3O[C@H]2[C@@H](CO)O1)c1ccccc1,2.95%
22,C[C@@H]1CN([C@H](C)CO)C(=O)c2cc(NS(=O)(=O)c3ccc(Cl)cc3)ccc2O[C@@H]1CN(C)CC1CCCCC1,5.96%
23,COc1ccc(Nc2cc(=O)oc3ccccc23)cc1,3.87%
24,COCC#Cc1ccc2c(c1)O[C@H](CN(C)C(=O)C1CCOCC1)[C@@H](C)CN([C@@H](C)CO)S2(=O)=O,5.12%
25,CN(C(=O)COC(=O)c1cc(=O)[nH]c2ccccc12)C1CCCCC1,59.3% (active)
26,O=C(Cc1ccncc1)N[C@H]1CC[C@H](CCn2cc(-c3ccccc3F)nn2)O[C@@H]1CO,12.7%
